From PubChem BioAssay (NCI)
Compounds without any hit were thinned out: in the full panel of roughly 83,000, 20% have a hit.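 A percent growth of 40 corresponds to 60% growth inhibition; 0 means no net growth; -100 means all cells died. Active threshold: below 10.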 The source made the active and inactive calls.

Assays:
Assay in all cases: NCI-60 one-dose screen, 48 h (100 = growth as untreated, 0 = no growth, -100 = all killed)
Details in all cases: 10 µM unless noted
NCI-H23 lung = test system: NCI-H23 lung
NCI-H226 lung = test system: NCI-H226 lung
NCI-H322M lung = test system: NCI-H322M lung
HOP-62 NSCLC = test system: HOP-62 NSCLC
NCI-H460 lung = test system: NCI-H460 lung
NCI-H522 lung = test system: NCI-H522 lung
A549/ATCC NSCLC = test system: A549/ATCC NSCLC
786-0 renal = test system: 786-0 renal
COLO 205 colon = test system: COLO 205 colon
DU-145 prostate = test system: DU-145 prostate
K-562 leukemia = test system: K-562 leukemia
MALME-3M melanoma = test system: MALME-3M melanoma
MDA-MB-231 breast = test system: MDA-MB-231 breast
RXF 393 renal = test system: RXF 393 renal
SF-268 CNS = test system: SF-268 CNS
SF-295 CNS = test system: SF-295 CNS
SF-539 CNS = test system: SF-539 CNS
UACC-257 melanoma = test system: UACC-257 melanoma
M14 melanoma = test system: M14 melanoma

Measured: growth

O=C(Nc1cccc(-n2cnc3cc(-c4ccc(O)cc4)ccc32)c1)C1CC1
inactive: NCI-H23 lung 40.1% | NCI-H226 lung 13.8% | NCI-H322M lung 48% | HOP-62 NSCLC 44.7% | A549/ATCC NSCLC 27.4% | 786-0 renal 25.8% | COLO 205 colon 34.2% | DU-145 prostate 28.5% | K-562 leukemia 12.2% | MALME-3M melanoma 46.3% | MDA-MB-231 breast 32.3% | RXF 393 renal 14.1% | SF-268 CNS 34.9% | UACC-257 melanoma 73.3% | M14 melanoma 40.5%
active: NCI-H460 lung 7.41% | NCI-H522 lung 5.82% | SF-295 CNS 6.04% | SF-539 CNS -6.53%

C=C1CCC2C3(C)COC(c4ccco4)OC3CCC2(C)C1CC(Sc1ccccc1)C1=CCOC1=O (configuration not stated)
active: NCI-H522 lung 7.02%
inactive: NCI-H23 lung 64.8% | NCI-H226 lung 31.5% | NCI-H322M lung 92.2% | HOP-62 NSCLC 100% | NCI-H460 lung 105% | A549/ATCC NSCLC 53.7% | 786-0 renal 62.7% | COLO 205 colon 98% | DU-145 prostate 78.4% | K-562 leukemia 18.5% | MALME-3M melanoma 94.9% | MDA-MB-231 breast 78.5% | RXF 393 renal 96.5% | SF-268 CNS 91.5% | SF-295 CNS 76.1% | SF-539 CNS 48.3% | UACC-257 melanoma 54.1% | M14 melanoma 61.6%

CNS(=O)(=O)c1ccc(Nc2ccc(C(F)(F)F)cc2)c(-c2cn(C)cn2)c1
inactive: NCI-H23 lung 72.9% | NCI-H226 lung 48.8% | NCI-H322M lung 59.1% | HOP-62 NSCLC 95.3% | NCI-H460 lung 33.7% | NCI-H522 lung 36.5% | A549/ATCC NSCLC 37.1% | 786-0 renal 61.2% | COLO 205 colon 53.1% | DU-145 prostate 62.3% | K-562 leukemia 21.5% | MALME-3M melanoma 68.1% | MDA-MB-231 breast 60.3% | RXF 393 renal 52.1% | SF-268 CNS 41.5% | SF-295 CNS 43.7% | SF-539 CNS 64.4% | UACC-257 melanoma 64% | M14 melanoma 49.8%

COc1c(F)ccc(C(=O)Nc2ccc3nc(NC(=O)C4CCCN(S(=O)(=O)c5cccc(Cl)c5)C4)sc3c2)c1F (configuration not stated)
inactive: NCI-H23 lung 88.9% | NCI-H226 lung 77.3% | NCI-H322M lung 87.2% | HOP-62 NSCLC 103% | NCI-H460 lung 82% | NCI-H522 lung 79% | A549/ATCC NSCLC 68% | 786-0 renal 61% | COLO 205 colon 86.2% | DU-145 prostate 90.5% | K-562 leukemia 53.8% | MALME-3M melanoma 97.6% | MDA-MB-231 breast 87.9% | SF-268 CNS 86.9% | SF-295 CNS 78.7% | SF-539 CNS 70.7% | UACC-257 melanoma 84.7% | M14 melanoma 84.7%
active: RXF 393 renal -6.85%

COc1ccc2c(c1)c(/C=N/Nc1ccc3ccccc3n1)cn2C
inactive: NCI-H23 lung 36.4% | NCI-H226 lung 32.9% | NCI-H322M lung 36.2% | HOP-62 NSCLC 38.1% | A549/ATCC NSCLC 14.9% | DU-145 prostate 36.2% | MALME-3M melanoma 12.6% | RXF 393 renal 33.4% | SF-268 CNS 37.2% | UACC-257 melanoma 61.7%
active: NCI-H460 lung -64.8% | NCI-H522 lung 3.83% | 786-0 renal -87% | COLO 205 colon -82.7% | K-562 leukemia -40.1% | MDA-MB-231 breast -23.1% | SF-295 CNS -60.4% | SF-539 CNS -36.2% | M14 melanoma -6.98%

CC12CC[C@@H]3[C@]4(C)COC(c5cn[nH]c5-c5ccc(Cl)cc5)O[C@@H]4CC[C@@]3(C)[C@@H]1CC(C1=CCOC1=O)O2 (some centres not stated)
active: RXF 393 renal 5.04%
inactive: NCI-H23 lung 51.9% | NCI-H226 lung 45.5% | NCI-H322M lung 58.2% | HOP-62 NSCLC 62.7% | NCI-H460 lung 29.8% | NCI-H522 lung 20.9% | A549/ATCC NSCLC 34% | 786-0 renal 57.1% | COLO 205 colon 10.3% | DU-145 prostate 61.6% | K-562 leukemia 24.9% | MALME-3M melanoma 58% | MDA-MB-231 breast 52.1% | SF-268 CNS 60.3% | SF-295 CNS 43.8% | SF-539 CNS 51.2% | UACC-257 melanoma 46.7% | M14 melanoma 30.9%

COc1ccc(/C=C/c2nc3ccccc3c(=O)n2CC(=O)Nc2ccc(OC)cc2)cc1
inactive: NCI-H23 lung 53.9% | NCI-H226 lung 61.1% | NCI-H322M lung 83.3% | HOP-62 NSCLC 51.7% | NCI-H460 lung 50.8% | NCI-H522 lung 70.3% | A549/ATCC NSCLC 46.9% | COLO 205 colon 87.8% | DU-145 prostate 77.2% | K-562 leukemia 95.3% | MALME-3M melanoma 73.7% | MDA-MB-231 breast 27.3% | RXF 393 renal 70.5% | SF-268 CNS 71.4% | SF-295 CNS 74.6% | UACC-257 melanoma 103% | M14 melanoma 90.3%
active: 786-0 renal -12.7% | SF-539 CNS -18.5%

COc1ccc(-c2ccc(SCC(=O)NCCc3ccc(S(N)(=O)=O)cc3)nn2)cc1
inactive: NCI-H23 lung 64.2% | NCI-H226 lung 77% | NCI-H322M lung 96.2% | HOP-62 NSCLC 81.3% | NCI-H460 lung 107% | NCI-H522 lung 70% | A549/ATCC NSCLC 86.6% | 786-0 renal 85.8% | COLO 205 colon 95.4% | DU-145 prostate 96.1% | K-562 leukemia 54.1% | MALME-3M melanoma 89.3% | MDA-MB-231 breast 92.6% | RXF 393 renal 80.2% | SF-268 CNS 103% | SF-295 CNS 84.9% | SF-539 CNS 88.7% | UACC-257 melanoma 55.3% | M14 melanoma 99.7%
